Measured values reported in paper PMC4336329 (PLoS ONE, 2015).
The campaign covered roughly 310,000 compounds. About 14,000 (4.5%) showed an effect of 50% or more. The effect is printed as a negative number. Many of the other results were omitted from the sample, so strong results are more common in it than they were.

Each compound was assayed against human ether-à-go-go-related gene (hERG) potassium channel (human, UniProt Q12809) (assay: primary screen, population patch clamp on CHO cells stably expressing hERG; higher = less effect of the substance).
Sequence of human ether-à-go-go-related gene (hERG) potassium channel (Q12809 whole entry, looked up): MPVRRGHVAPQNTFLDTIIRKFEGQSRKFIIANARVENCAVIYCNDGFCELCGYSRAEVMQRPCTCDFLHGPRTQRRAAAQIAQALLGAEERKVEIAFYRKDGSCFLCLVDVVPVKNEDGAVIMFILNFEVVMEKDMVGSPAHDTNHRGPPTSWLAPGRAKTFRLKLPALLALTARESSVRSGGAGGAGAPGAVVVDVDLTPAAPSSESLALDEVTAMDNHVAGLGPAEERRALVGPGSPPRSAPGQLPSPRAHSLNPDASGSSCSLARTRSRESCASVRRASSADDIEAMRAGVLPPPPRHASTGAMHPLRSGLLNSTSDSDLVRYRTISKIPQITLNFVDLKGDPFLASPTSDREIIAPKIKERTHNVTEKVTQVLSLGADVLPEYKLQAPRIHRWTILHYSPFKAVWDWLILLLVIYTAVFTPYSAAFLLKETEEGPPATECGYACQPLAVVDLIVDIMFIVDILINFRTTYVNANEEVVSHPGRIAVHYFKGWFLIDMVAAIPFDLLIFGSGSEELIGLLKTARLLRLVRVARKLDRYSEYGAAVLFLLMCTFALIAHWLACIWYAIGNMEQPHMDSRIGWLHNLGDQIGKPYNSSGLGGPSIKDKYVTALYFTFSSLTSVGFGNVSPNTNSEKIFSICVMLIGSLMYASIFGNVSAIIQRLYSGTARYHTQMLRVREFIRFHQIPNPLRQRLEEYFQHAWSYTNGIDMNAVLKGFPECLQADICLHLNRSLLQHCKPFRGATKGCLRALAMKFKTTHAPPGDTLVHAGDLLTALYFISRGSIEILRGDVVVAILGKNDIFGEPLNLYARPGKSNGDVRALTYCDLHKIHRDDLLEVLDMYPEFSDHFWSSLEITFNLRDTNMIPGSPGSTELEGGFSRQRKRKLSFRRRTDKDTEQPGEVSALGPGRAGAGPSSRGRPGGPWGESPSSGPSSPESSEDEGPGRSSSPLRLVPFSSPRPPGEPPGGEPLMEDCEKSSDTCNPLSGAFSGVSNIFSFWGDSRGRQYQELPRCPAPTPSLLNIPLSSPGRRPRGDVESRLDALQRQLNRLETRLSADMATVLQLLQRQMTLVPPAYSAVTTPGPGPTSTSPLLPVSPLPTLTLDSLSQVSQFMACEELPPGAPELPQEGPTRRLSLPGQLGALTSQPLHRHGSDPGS
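Also: peak tail current of the secondary pulse compared with the same well before compound.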

Row | SMILES | hERG current change (%, negative = inhibition) at 10uM [%]
1 | COc1ccc(C(=O)NCCN2CCN(C(=O)c3ccc(OC)cc3)CC2)cc1 | -75.2
2 | CCN(CC)CCCNC(=O)c1cc(Cl)c(NC(=O)C2=C(C)OCCS2)cc1OC | -61.5
3 | Cc1nc2ccccc2cc1C(=O)N/N=C/c1cccs1 | -6.93
4 | COc1cc(/C=N/NS(=O)(=O)c2ccc(C)c([N+](=O)[O-])c2)cc([N+](=O)[O-])c1O | 18.1
5 | CCC(C)NC(=O)CSc1nc2c(sc(=S)n2Cc2ccco2)c(=O)n1-c1ccccc1 (centres unmarked) | -9.99
6 | O=C(c1cc2c(s1)-c1ccccc1OC2)N1CCCC1 | -4.69
7 | Cc1cnccc1CN(C)Cc1cn(C)nc1-c1ccc(Oc2ccccc2)cc1 | -27.4
8 | O=C(/C=C/c1ccc(Cl)c(Cl)c1)N1CCOCC1 | -1.3
9 | C=C(c1ccccc1)P(=O)(O)O | 17.8
10 | CC(=O)c1cccc(NC(=O)c2cc(-c3cccs3)on2)c1 | 27
11 | COc1cc(OC)cc(C(=O)N[C@H](C(=O)OCC(=O)Nc2cccc(F)c2)C(C)C)c1 | -5.55
12 | Cc1cc(Cl)ccc1NC(=S)N(CCCN1CCOCC1)Cc1cccs1 | -32.2
13 | CN1CCN(Cc2nc3ccccc3n2C)CC1CCO (centres unmarked) | 3.83
14 | Cc1ccc(CN2CCN(Cc3cn(C)nc3C)CC2CCO)o1 (centres unmarked) | 12.4
15 | O=C(OCC1OC(n2ccc(=O)[nH]c2=O)C(O)C1OC(=O)c1ccccc1)c1ccccc1 (centres unmarked) | -67.9
16 | c1ccc(-c2nc3ccccc3nc2N2CCOCC2)cc1 | -54.7
17 | CC(C)(C)OC(=O)N1CCC(c2c(C(=O)N3CCN(C(=O)c4ccco4)CC3)cnn2-c2ccc(F)cc2)CC1 | -14.8
18 | CCCC(c1nnnn1C(C)(C)CC)N1CCN(C2CCCC2)CC1.Cl (centres unmarked) | -35.3
19 | COc1ccc(S(=O)(=O)N2CCOCC2)cc1C(=O)N(C)CCOc1ccc(Cl)cc1 | -79.8
20 | COc1cccc(CC2(CO)CCCN(Cc3ccc(-c4ccco4)cc3)C2)c1 (centres unmarked) | -3.75
21 | Cc1c(C(=O)O)oc2c1C(O)CCC2 (centres unmarked) | 0.768
22 | COC(=O)C1C2C=CC3(CN(c4ccc(Cl)c(F)c4)C(=O)C13)O2 (centres unmarked) | 4.99
23 | O=C(CSc1nnc(-c2ccco2)n1-c1ccccc1)NCc1ccco1 | -67.8
24 | O=C(COC(=O)Cc1cccc2ccccc12)Nc1ccccc1-c1ccccc1 | 9.26
25 | CC(C)(C)c1ccc(C(=O)c2c[nH]c(C(=O)NCCc3ccccn3)c2)cc1 | 15.1

Row | SMILES | hERG current change (%, negative = inhibition) at 10uM [%]
26 | CN(CC(=O)Nc1ccc(F)cc1)C(=O)COC(=O)CSc1ccc(F)cc1 | -16
27 | Cc1cc(NC(=O)CCC(=O)N(CCC(C)C)C(C(=O)NC2CCCC2)c2ccccc2C)no1 (centres unmarked) | -21.5
28 | Cc1cccc(CNc2ccc(C(CC(N)=O)NC(=O)c3cccc(Br)c3)cc2[N+](=O)[O-])c1 (centres unmarked) | -19.8
29 | O=C(C1CCN(c2ncnc3c2nc2n3CCCCC2)CC1)N1CCN(c2ccccc2F)CC1 | -33.1
30 | CCCCCCOC(=O)C(C#N)c1nc2ccccc2nc1N1CCCCC1 (centres unmarked) | 1.37
31 | Cc1ccc(S(=O)(=O)N2CCC(C(=O)NC3CC3)CC2)cc1 | -5.59
32 | Cc1nnc(SCC(=O)Nc2nsc(-c3ccc(Cl)cc3)n2)s1 | 0.522
33 | CCn1nc(C)cc1C(=O)N1CCCC(C(=O)c2ccc(OC)cc2C)C1 (centres unmarked) | 3.32
34 | COc1ccc(CNC(=O)CSc2ccc(Br)cc2)cc1OC | -63.1
35 | O=C(C[n+]1ccc(C(=O)c2ccccc2)cc1)Nc1ccc(C(F)(F)F)cc1.[Cl-] | -11.6
36 | C[C@@H](CN1C2=NC[C@H](Cc3ccccc3)N2C[C@H]1Cc1ccc(O)cc1)NC(=O)CCC1CCCCC1 | -71.2
37 | CCn1cc(/C=C(\NC(=O)c2ccccc2OC)C(=O)NCCCN2CCOCC2)c2ccccc21 | -7.61
38 | CCCN1C2=C(C(=O)CCC2)C(c2ccc(O)c(Br)c2)C2=C1CCCC2=O | -18.1
39 | COc1cc(CN2CCCC(C(=O)c3sccc3C)C2)cc(Cl)c1O (centres unmarked) | -53.8
40 | COc1cc2c(cc1OC)CN(C(=O)COc1ccc(C#N)cc1)CC2 | -63.4
41 | S=c1[nH]nc(COc2ccc(Cl)cc2)n1C1CCCCC1 | 14.3
42 | CCOc1cc(/C=N/n2cnnc2)ccc1OS(=O)(=O)c1ccc(C)cc1 | -50.5
43 | CC(C)(C)c1cc(CN2CCN(CCO)CC2)cc(C(C)(C)C)c1O | -19
44 | COc1ccc(OC)c(C2=NOC(C(=O)Nc3cccnc3)C2)c1 (centres unmarked) | -9.42
45 | CCn1cc(C(=O)N2CCc3ccccc32)c(=O)c2cc(S(=O)(=O)N3CCCCCC3)ccc21 | -67.1
46 | CCCCOc1ccc(NC(=O)CN2CCN(CC)CC2)cc1.Cl | -15.9
47 | Cl.Fc1ccc(CCNCc2cccc(Cl)c2)cc1 | -16.5
48 | COC(=O)C(C)n1cnc2c(nnn2Cc2ccc(Cl)cc2)c1=O (centres unmarked) | -16.4
49 | CC(=O)N1CCN(C(=S)c2ccc([N+](=O)[O-])cc2)CC1 | -3.4
50 | COc1ccc(NS(=O)(=O)c2ccc(NC(=O)Cc3cccs3)cc2)cc1 | 12.7

Row | SMILES | hERG current change (%, negative = inhibition) at 10uM [%]
51 | O=C1CSc2ccc(C(=O)Nc3cccc(S(=O)(=O)Nc4ccc(Br)cc4)c3)cc2N1 | 15
52 | O=C(NC1CCCCC1)C1CC(=O)N(CCc2ccccc2)C1 (centres unmarked) | -7.01
53 | C=CCn1c(SCC(=O)Nc2ccc(S(N)(=O)=O)cc2)nnc1-c1cnccn1 | 13
54 | CCN1C(=O)[C@H]2[C@@H](c3ccc(C)cc3)N3C(=O)N(c4ccc(C(F)(F)F)cc4)C(=O)[C@@]3(Cc3ccccc3)[C@H]2C1=O | 16.3
55 | Cc1cc(C)cc(NC(=S)N(C)C)c1 | -5.83
56 | CC(C)(C)C(=O)Nc1ccc(C(=O)Nc2cc(NC(=O)c3ccc(NC(=O)C(C)(C)C)cc3)cc(C(=O)O)c2)cc1 | 6.62
57 | CCCC1CCC(=C(C#N)C(N)=O)CC1 (centres unmarked) | -32.8
58 | CCOC(=O)C1(Cc2ccc(Cl)cc2)CCN(Cc2cnc(N)nc2)CC1 | -74.7
59 | CC(=O)c1cccc(NC(=O)CCn2c(=S)oc3ccccc32)c1 | 9.8
60 | COc1ccc(-c2cn(Cc3ccc(C(N)=O)cc3)c(-c3ccncc3)n2)cc1 | -60.1
61 | CCc1nnc(NS(=O)(=O)c2ccc(N3C(=O)C4CC=C(Cl)CC4C3=O)cc2)s1 (centres unmarked) | 4.84
62 | Cc1c(C(=O)N2CCC3(CC2)OCCO3)sc2ncnc(N3CCN(c4ccccn4)CC3)c12 | -44.2
63 | CCCOC(=O)CC1C(=O)NCCN1Cc1ccc(F)cc1 (centres unmarked) | 3.35
64 | CCOc1nc(CC(C)C)c2c(c1C#N)CC(C)(C)OC2 | 1.14
65 | CC(C)(Oc1ccc(Cl)cc1)C(=O)NCC(c1cccs1)N1CCOCC1 (centres unmarked) | -5.84
66 | CC(NCc1cc(Br)ccc1OCC(=O)NCc1ccccc1)c1ccccc1.Cl (centres unmarked) | -59.6
67 | Cn1cc(CN2CCCC(CNS(=O)(=O)c3cccc4cccnc34)C2)cn1 (centres unmarked) | 5.77
68 | Cc1ccnc(NC(=O)C2CCN(S(=O)(=O)c3ccc4ccccc4c3)CC2)c1 | 7.94
69 | Cn1cc(CN2CCCC(CO)C2)c(-c2ccc(Oc3ccccc3)cc2)n1 (centres unmarked) | -26.2
70 | Cc1ccc(C2(C)NC(=O)N(CC(=O)Nc3ccccc3C(=O)N3CCCCC3)C2=O)cc1 (centres unmarked) | 6.74
71 | COc1ccc(Cl)cc1NS(=O)(=O)c1cccc(C(=O)NCC(C)(C)N2CCOCC2)c1 | -12.6
72 | Cn1c(=O)[nH]c2nncnc2c1=O | -13
73 | CC(C)(C)OC(=O)N[C@H](Cc1ccccc1)C(=O)N1CCC(C(=O)O)CC1 | 9.08
74 | Cc1cc(C)c(S(=O)(=O)NCc2cn3ccccc3n2)c(C)c1 | 4.96
75 | C=CCNC(=S)Nc1ccc(N(C)C)cc1 | -6

Row | SMILES | hERG current change (%, negative = inhibition) at 10uM [%]
76 | COc1ccc(N2CCN(CC(O)COc3ccc4c(c3)CCC4)CC2)cc1.Cl (centres unmarked) | -48.3
77 | COc1ccccc1CCNC(=O)C1CCN(C(=O)/C=C/c2ccccc2)CC1 | -13.8
78 | COC(CNC(=O)C1CCC(CNS(=O)(=O)c2c(C)cc(C)cc2C)CC1)OC (centres unmarked) | -26
79 | CCCn1c(N)[n+](CC(=O)c2ccco2)c2ccccc21.[Br-] | -11.1
80 | Cc1ccc(NC(=O)OCc2cncs2)cc1 | 2.29
81 | CCOc1ccccc1N1CC(C(=O)N2CCOCC2)CC1=O (centres unmarked) | 13.9
82 | CN(CCOc1ccc(Cl)cc1)C(=O)c1cc([N+](=O)[O-])ccc1N1CCOCC1 | -66.7
83 | CCOC(=O)C1CCCN(C(=O)Cc2ccc(Cl)cc2)C1 (centres unmarked) | 6.9
84 | O=C(CCCOc1ccccc1)N1CCc2ccccc2C1 | 0.877
85 | CN(C)CC/C=C1/c2ccccc2Sc2c(O)cc(Cl)cc21 | -47.5
86 | CC(=O)N1CCN(Cc2nc3cc([N+](=O)[O-])ccc3n2C)CC1 | -4.94
87 | CC1(CCc2ccccc2)NC(=O)N(CC(=O)N2CC(=O)Nc3ccccc32)C1=O (centres unmarked) | 7.19
88 | O=C(CCc1ccc(S(=O)(=O)N2CCOCC2)cc1)N1CCc2ccccc2C1 | -14.5
89 | C/C=C\C(=O)Nc1cccc(C2=NOC3(C2)C[C@@H](C(N)=O)N(C(=O)CCCCC)C3)c1 (some centres unmarked) | -31
90 | CN(Cc1ccccc1)C(=O)c1ccc(Cl)c([N+](=O)[O-])c1 | -53.5
91 | Cc1ccccc1CN1CCCOCCS1(=O)=O | -0.4
92 | Cc1cc(C)cc(NC(=O)COC(=O)CN=C2NS(=O)(=O)c3ccccc32)c1 | 15.6
93 | O=C(Cc1ccc(Br)cc1)NC1CCN(Cc2ccccc2)CC1 | -56
94 | COc1ccc(S(=O)(=O)N2CCCC(C(=O)NCc3ccc(F)cc3)C2)cc1 (centres unmarked) | 6.39
95 | O=C(Cc1csc(NC(=O)Nc2cccc(Cl)c2)n1)NCc1cccnc1 | -53.8
96 | CC(=O)c1ccc(OCc2cc(C(=O)N(C)Cc3nc4c(C)cccc4[nH]3)no2)cc1 | -10.7
97 | Cn1c2ccccc2c(=O)c2c(=O)n(C3CCCCC3)c(-c3cccs3)nc21 | -66.1
98 | CC(=O)c1ccc(N2CCN(C(=O)c3cc(-c4ccc5c(c4)OCO5)nc4ccccc34)CC2)cc1 | 2.88
